Hit rate of the full screen: of about 62,000 compounds, about 95 (0.2%) were called active. Many of the other results were omitted from the sample, so actives are more common in it than they were. A number with no mark means an inactive call. Rule as the data show it: active = inhibition above about 20% (passing the limit was not always enough); inactive = the rest.

Coagulation factor XII (Homo sapiens), sequence (P00748 20-372 limits assumed): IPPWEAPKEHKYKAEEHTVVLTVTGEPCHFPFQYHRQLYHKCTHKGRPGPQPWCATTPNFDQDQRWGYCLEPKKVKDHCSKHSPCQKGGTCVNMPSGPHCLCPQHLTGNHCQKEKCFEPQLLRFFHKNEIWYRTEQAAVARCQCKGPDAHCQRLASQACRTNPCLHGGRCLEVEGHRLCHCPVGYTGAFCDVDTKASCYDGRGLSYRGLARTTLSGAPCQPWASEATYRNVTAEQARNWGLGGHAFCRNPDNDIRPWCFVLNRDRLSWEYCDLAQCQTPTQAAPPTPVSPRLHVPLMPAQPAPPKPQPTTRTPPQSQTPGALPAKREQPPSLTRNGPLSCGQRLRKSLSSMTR
Coagulation factor XII (Homo sapiens), sequence (P00748 373-615 limits assumed): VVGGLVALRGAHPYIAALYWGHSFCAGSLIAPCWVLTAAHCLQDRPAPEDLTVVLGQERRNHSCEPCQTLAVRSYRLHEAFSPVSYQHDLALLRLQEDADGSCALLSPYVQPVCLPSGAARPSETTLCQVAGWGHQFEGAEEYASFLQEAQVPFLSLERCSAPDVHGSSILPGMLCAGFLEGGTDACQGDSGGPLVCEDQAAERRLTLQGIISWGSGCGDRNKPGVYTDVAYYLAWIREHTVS

The experiment addresses Coagulation factor XII (Homo sapiens) (UniProt P00748). As to the kind of experiment: human factor XIIa inhibitors, primary screen, biochemical, pooled compound mixtures, fluorogenic substrate (AID 684).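 Also: 0% = enzyme without compound and 100% = no enzyme blank.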 The following applies: purified FXIIa, at 5 µM, hits give high values.
On to `C=CCn1cnc2scc(-c3ccccc3)c2c1=O`, for which the inhibition was 12.3%.

As to `COCCNC(=O)CSc1nc2c(n1-c1ccccc1)CCCC2`, the inhibition was 1.41%.

As to `Nn1c(SCC(=O)NC(=O)NC2CCCC2)nnc1-c1ccccc1F`, the inhibition is 3.32%.

As for `O=S(=O)(c1ccccc1)N(CC(O)CN1CCCCC1)c1ccccc1` (configuration not stated), the inhibition is 10.6%.

In the case of `CC(=O)Nc1ccc(S(=O)(=O)N2CCC(N(C)CCC(C)C)CC2)cc1`, the inhibition was -1.44%.

For the compound `COCc1cc(C)nc(SCC(=O)Nc2cccc(C)c2)c1C#N`, the inhibition was 21.5% (active).

In the case of `COC(=O)C1=CN(C)C=C(C(=O)OC)C1c1ccc(Cl)cc1Cl`, the inhibition was -3.3%.

Consider `C=CCNC(=O)CCCC(=O)NCC=C`, for which the inhibition was 0.65%.

For `COC(=O)C1=C(C)Nc2ncnn2C1c1ccco1` (configuration not stated), the inhibition is 15.1%.

As to `Cc1ccccc1C(OCC(O)CN1CCCCC1CCO)c1ccccc1` (configuration not stated), the inhibition is 4.15%.

As to `CCC(=O)N1CCN=C1SCc1ccc(F)cc1`, the inhibition is 11.4%.

Turning to `Cc1ccc(-n2ncc3c(N4CCN(c5ccc(F)cc5)CC4)ncnc32)c(C)c1`, the inhibition is 2.92%.

In the case of `CCOC(=O)N1CCC(NC(=O)c2cnn3ccccc23)CC1`, the inhibition was 2.9%.

With `c1ccc(CCC2=NCCn3cccc32)cc1`, the inhibition is 6.93%.

As to `COCCNC(=O)COc1ccc(C)c(C)c1`, the inhibition was 1.93%.

For `CCN(CC)c1ccc2cc(C(=O)O)c(=O)oc2c1`, the inhibition is -2.87%.

For the compound `C=CCn1c(COc2ccccc2F)nnc1SCC(=O)N1CC(=O)Nc2ccccc21`, the inhibition was 1.16%.

Consider `CC(=O)Oc1ccc(C)cc1N1C(=O)c2ccc(C(=O)O)cc2C1=O`, for which the inhibition was 9.34%.

On to `COc1ccc(C2C3=C(CC(C)(C)CC3=O)Oc3ncn4nc(-c5cccnc5)nc4c32)cc1OC` (configuration not stated), for which the inhibition was 10.1%.

Turning to `CS(=O)(=O)N(CC(=O)N1CCN(c2cccc(Cl)c2)CC1)c1ccccc1`, the inhibition was 1.3%.

Consider `O=C(CCS(=O)(=O)c1ccccc1)Nc1nc2c(s1)CCCC2`, for which the inhibition was 24.1%.

Consider `Cc1nn(-c2ccccc2)c(CC(C)(C)C(=O)O)c1C(=O)O`, for which the inhibition was -11.5%.

For the compound `COC(=O)c1cc(C(=O)OC)cc(N2C(=O)CC(N3CCN(c4ccccc4)CC3)C2=O)c1` (configuration not stated), the inhibition was 7.93%.

Turning to `CC(=O)Cc1nsc(NC(=O)c2csc3c2CCCC3)n1`, the inhibition was -19%.

As for `C=CCn1c(=O)c2ccccc2n2c(SCC(=O)N3CCCc4ccccc43)nnc12`, the inhibition was -6.74%.

With `CC(C)C(=O)Nc1c(C(=O)c2ccc(F)cc2)oc2ccccc12`, the inhibition was -2.16%.

Consider `Cn1cc(S(=O)(=O)N2CCC(Cc3ccccc3)CC2)c(=O)n(C)c1=O`, for which the inhibition was -15.8%.

For `CCCOC(=O)c1[nH]c2c(c1C)C(=O)CC(c1cc(OC)c(OC)c(OC)c1)C2` (configuration not stated), the inhibition is 3.98%.

For the compound `Cn1c(=O)c2[nH]c(NCC3CCCO3)nc2n(-c2ccccc2)c1=O` (configuration not stated), the inhibition was -14.8%.

`CC(=O)Nc1ccn(Cc2c(F)cccc2Cl)n1`: the inhibition was 1.78%.

On to `CC(C)Cn1c(CN(Cc2ccccc2)Cc2ccccc2)nc2c1c(=O)n(C)c(=O)n2C`, for which the inhibition is 2.03%.

Regarding `c1ccc(-c2noc(-c3cccs3)n2)nc1`, the inhibition was 3.97%.

For the compound `CCOC(=O)c1cc2c(n(-c3ccc(C)cc3)c1=O)CCCC2=O`, the inhibition was 6.98%.

With `CCn1cc(C(=O)NCC2COc3ccccc3O2)c2cc(OC)c(OC)cc2c1=O` (configuration not stated), the inhibition is 3.64%.

As to `Cc1cccc(NC(=O)CSc2nnc(NC(=O)CN3CCOCC3)s2)c1`, the inhibition was 0.94%.

With `Cc1nnc(SCc2cc(=O)[nH]c(N3CCN(Cc4ccccc4)CC3)n2)s1`, the inhibition was 2.33%.

`Cc1ccc(S(=O)(=O)c2c(N)n(C)c3nc4ccccc4nc23)cc1`: the inhibition is -4.52%.

Take `Cc1cccc(CSc2nnc(Cn3c(=O)sc4ccccc43)n2C)c1`: the inhibition is 0.99%.

For `CCOc1ccc2[nH]c(=O)c(CN(CCCO)C(C)=O)cc2c1`, the inhibition was -3.55%.

For the compound `O=C(CNC(=O)c1ccc(Cl)cc1Cl)NCC(=O)Nc1ccccc1N1CCOCC1`, the inhibition is 6.48%.

Turning to `CC12CCC(C(=O)N3CCN(c4ncccn4)CC3)(c3nc4ccccc4nc31)C2(C)C` (configuration not stated), the inhibition was 11.8%.

For `Cc1ccc(SCc2cc(=O)[nH]c(N3CCCCC3)n2)cc1`, the inhibition is 3.87%.

Regarding `COC(=O)c1cccc(NC(=O)CSc2nc(C)cc(=O)[nH]2)c1`, the inhibition is 9.59%.

With `O=C(c1ccc(-n2cnnn2)cc1)N1CCN(C(c2ccccc2)c2ccccc2)CC1`, the inhibition was 1.76%.

With `O=C(CN1C(=O)COc2ccccc21)NCCN1CCc2ccccc2C1`, the inhibition was 2.87%.

Turning to `CCCn1nnc2sc3c(c2c1=O)CCC(C)C3` (configuration not stated), the inhibition is 1.96%.

Regarding `Cn1nnc(NC(=O)CSc2ncn[nH]2)n1`, the inhibition is 4.66%.

Turning to `CCC1=[N+]([O-])C(C)(/C(C)=N\O)N(O)C1(C)C` (configuration not stated), the inhibition was -9.09%.

Take `Clc1cccc(Cl)c1Cn1nnc(-c2cccs2)n1`: the inhibition is 2.33%.

With `COc1ccc2c3c(c(=O)oc2c1OCC(=O)C(C)(C)C)CCCC3`, the inhibition is 12.2%.

In the case of `Cc1ccc2[nH]c(=O)c(-c3nc4c(C)cccn4c3NCc3ccco3)cc2c1`, the inhibition is -0.355%.

With `CCOC(=O)Cc1c(C)nc2c(C#N)c(C)nn2c1C`, the inhibition was -16%.

As for `CCC1CCCCN1CCNS(=O)(=O)c1ccc2c(c1)CCN2C(C)=O` (configuration not stated), the inhibition was -15.6%.

In the case of `COc1ccc(C2/C(=C(/O)c3ccccc3)C(=O)C(=O)N2c2ncccn2)cc1OC` (configuration not stated), the inhibition was 2.12%.

As for `CCCN1C(=O)C(NS(=O)(=O)c2ccc(N)cc2)(C(F)(F)F)C(C(=O)OC)=C1C` (configuration not stated), the inhibition was 4.13%.

In the case of `O=C(c1cc(-c2ccc(O)cc2)on1)N1CCCc2ccccc21`, the inhibition is 3.9%.

Turning to `CC(=O)NS(=O)(=O)c1ccccc1`, the inhibition is 7.57%.

With `COc1ccc(N2CC(C)Cn3c2nc2c3c(=O)n(Cc3ccccc3F)c(=O)n2C)c(OC)c1` (configuration not stated), the inhibition was 10.8%.

With `CCCCn1c(=S)[nH]c2ncccc2c1=O`, the inhibition is 4.05%.

In the case of `CCCNC(=O)C1CC(=O)N(c2ccc(OCC(=O)Nc3cccc(C)c3C)cc2)C1` (configuration not stated), the inhibition is 4.39%.

As for `N#Cc1ccc(CSc2nnc(-c3ccccn3)n2-c2ccc(Cl)cc2)cc1`, the inhibition was -14.6%.

In the case of `CCCC1CC(C)(C(=O)Cn2[nH]c(=O)ccc2=O)OC1=O` (configuration not stated), the inhibition is -1.01%.

As a reminder, the inhibition is the relative decrease from the control value, in per cent.

(Values after PubChem BioAssay AID684 (PCMD, 2007).)
